Experimental findings from article PMC7862700, “An all-to-all approach to the identification of sequence-specific readers for epigenetic DNA modifications on cytosine” are described below.

What all share (assay): DAPPL (digital affinity profiling via proximity ligation, sequencing); 10 mM Tris-HCl pH 7.5, 50 mM NaCl, 1 mM DTT, 4% glycerol, room temperature, 30 min; GST-TFs on glutathione beads, 16-mer random dsDNA library, 0.1% formaldehyde crosslink after washing; high values mean tight binding
One assay deals with T1, FEV (Homo sapiens, UniProt Q99581 1-238).
T1 sequence: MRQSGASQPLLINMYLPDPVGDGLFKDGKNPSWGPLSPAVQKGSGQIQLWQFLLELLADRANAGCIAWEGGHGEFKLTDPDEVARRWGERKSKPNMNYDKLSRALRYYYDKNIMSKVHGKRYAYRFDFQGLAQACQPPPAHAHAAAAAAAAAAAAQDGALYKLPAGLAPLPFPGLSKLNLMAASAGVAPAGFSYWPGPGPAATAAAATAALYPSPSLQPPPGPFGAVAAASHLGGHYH
The note with it: protein: recombinant; tags: N-terminal GST; dsDNA, one strand shown. In outline:
(§1)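 Human transcription factors fused to GST were expressed in yeast, captured on glutathione beads, given DNA barcodes and pooled with a GST-only negative control. Pools were incubated with 200 nmole of a 16-mer random double-stranded DNA library in Tris/NaCl/DTT/glycerol buffer at room temperature for 30 min. They were then washed, crosslinked with 0.1% formaldehyde, proximity-ligated (BsaI/T4 ligase, 1 h, 37 °C), PCR-amplified and sequenced on an Illumina NextSeq500. Binding signal is each 6-mer's read frequency for a factor divided by its frequency for the GST control.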

For a further assay, the target named is ETV5 (Homo sapiens, UniProt P41161 1-510). The note with it: protein: recombinant; tags: N-terminal GST; dsDNA, one strand shown. In outline: as §1
Sequence of ETV5 (P41161 whole entry): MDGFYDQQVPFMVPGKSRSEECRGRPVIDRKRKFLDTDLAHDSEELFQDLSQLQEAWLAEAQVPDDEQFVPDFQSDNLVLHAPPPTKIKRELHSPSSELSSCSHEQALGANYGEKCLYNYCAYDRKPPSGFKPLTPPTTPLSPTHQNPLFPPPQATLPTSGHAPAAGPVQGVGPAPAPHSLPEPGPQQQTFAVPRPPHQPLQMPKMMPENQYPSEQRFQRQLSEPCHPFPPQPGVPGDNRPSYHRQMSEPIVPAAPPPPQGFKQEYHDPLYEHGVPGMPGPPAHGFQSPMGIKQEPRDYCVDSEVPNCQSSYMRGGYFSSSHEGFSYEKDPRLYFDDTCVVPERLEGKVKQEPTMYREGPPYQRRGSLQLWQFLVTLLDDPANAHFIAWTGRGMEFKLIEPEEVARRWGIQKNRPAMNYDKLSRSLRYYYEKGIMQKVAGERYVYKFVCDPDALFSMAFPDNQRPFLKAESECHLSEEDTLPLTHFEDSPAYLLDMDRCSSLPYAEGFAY
A further assay concerns the target HSF1 (Homo sapiens, UniProt Q00613 1-529). Conditions: protein: recombinant; tags: N-terminal GST; chain copies: 3; dsDNA, one strand shown. In a few lines: as §1
A further assay deals with T2, SPIC (Homo sapiens, UniProt Q8N5J4 1-248).
T2 sequence: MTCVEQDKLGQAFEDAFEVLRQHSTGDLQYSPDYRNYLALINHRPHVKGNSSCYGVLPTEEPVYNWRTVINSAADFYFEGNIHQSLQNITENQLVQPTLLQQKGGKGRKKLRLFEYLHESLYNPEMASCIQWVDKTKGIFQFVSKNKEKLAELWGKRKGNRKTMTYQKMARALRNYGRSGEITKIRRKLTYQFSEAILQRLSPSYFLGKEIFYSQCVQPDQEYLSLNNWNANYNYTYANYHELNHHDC
The note with it: protein: recombinant; tags: N-terminal GST; dsDNA, one strand shown. In a few lines:
as §1

Another assay concerns the target ELF4 (Homo sapiens, UniProt Q99607 1-663). Conditions: protein: recombinant; tags: N-terminal GST; dsDNA, one strand shown. In outline:
as §1

Another assay deals with T3, ELK4 (Homo sapiens, UniProt P28324-2 1-405).
T3 sequence: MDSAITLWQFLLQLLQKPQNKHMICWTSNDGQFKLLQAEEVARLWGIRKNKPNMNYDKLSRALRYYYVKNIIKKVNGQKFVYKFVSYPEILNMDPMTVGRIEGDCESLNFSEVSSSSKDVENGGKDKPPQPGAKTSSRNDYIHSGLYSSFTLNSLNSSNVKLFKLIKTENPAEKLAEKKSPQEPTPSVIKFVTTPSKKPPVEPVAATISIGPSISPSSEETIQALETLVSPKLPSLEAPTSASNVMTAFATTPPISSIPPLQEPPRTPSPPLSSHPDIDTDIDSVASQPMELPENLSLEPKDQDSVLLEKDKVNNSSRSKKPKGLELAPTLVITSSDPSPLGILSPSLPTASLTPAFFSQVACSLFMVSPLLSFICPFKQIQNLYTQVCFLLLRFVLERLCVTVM
The note with it: protein: recombinant; tags: N-terminal GST; dsDNA, one strand shown. In a few lines: as §1

For a further assay, the target named is T4, ETV2 (Homo sapiens, UniProt O00321 1-342).
T4 sequence: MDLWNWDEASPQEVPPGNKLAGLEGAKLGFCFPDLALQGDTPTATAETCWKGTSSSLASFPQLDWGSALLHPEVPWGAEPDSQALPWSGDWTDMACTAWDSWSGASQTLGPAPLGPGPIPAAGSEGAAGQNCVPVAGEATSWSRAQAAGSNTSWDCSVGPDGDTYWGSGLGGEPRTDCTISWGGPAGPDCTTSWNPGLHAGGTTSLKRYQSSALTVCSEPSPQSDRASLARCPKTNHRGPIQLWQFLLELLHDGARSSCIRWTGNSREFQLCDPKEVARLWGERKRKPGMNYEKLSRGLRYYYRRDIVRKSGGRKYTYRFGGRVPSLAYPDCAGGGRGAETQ
Conditions: protein: recombinant; tags: N-terminal GST; dsDNA, one strand shown. In outline:
as §1

A further assay concerns the target T5, ELF3 (Homo sapiens, UniProt P78545 1-371).
T5 sequence: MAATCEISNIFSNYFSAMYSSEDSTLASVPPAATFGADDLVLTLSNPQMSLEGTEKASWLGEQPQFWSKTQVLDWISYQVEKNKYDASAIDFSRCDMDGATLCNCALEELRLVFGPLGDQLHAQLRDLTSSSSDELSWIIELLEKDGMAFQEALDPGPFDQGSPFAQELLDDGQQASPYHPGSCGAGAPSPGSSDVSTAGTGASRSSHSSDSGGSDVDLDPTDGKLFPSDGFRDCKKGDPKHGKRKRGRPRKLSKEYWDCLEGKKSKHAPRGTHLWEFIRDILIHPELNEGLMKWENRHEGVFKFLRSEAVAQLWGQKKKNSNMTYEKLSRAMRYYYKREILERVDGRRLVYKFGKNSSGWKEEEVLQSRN
Conditions: protein: recombinant; tags: N-terminal GST; dsDNA, one strand shown. In a few lines: as §1

Another assay concerns the target CRX (Homo sapiens, UniProt O43186 1-299). The note with it: protein: recombinant; tags: N-terminal GST; dsDNA, one strand shown. In outline: as §1
The next assay deals with ETV1 (Homo sapiens, UniProt P50549 1-477). The note with it: protein: recombinant; tags: N-terminal GST; dsDNA, one strand shown. In outline:
as §1

Another assay has as its target T6, ERF (Homo sapiens, UniProt P50548 1-548).
T6 sequence: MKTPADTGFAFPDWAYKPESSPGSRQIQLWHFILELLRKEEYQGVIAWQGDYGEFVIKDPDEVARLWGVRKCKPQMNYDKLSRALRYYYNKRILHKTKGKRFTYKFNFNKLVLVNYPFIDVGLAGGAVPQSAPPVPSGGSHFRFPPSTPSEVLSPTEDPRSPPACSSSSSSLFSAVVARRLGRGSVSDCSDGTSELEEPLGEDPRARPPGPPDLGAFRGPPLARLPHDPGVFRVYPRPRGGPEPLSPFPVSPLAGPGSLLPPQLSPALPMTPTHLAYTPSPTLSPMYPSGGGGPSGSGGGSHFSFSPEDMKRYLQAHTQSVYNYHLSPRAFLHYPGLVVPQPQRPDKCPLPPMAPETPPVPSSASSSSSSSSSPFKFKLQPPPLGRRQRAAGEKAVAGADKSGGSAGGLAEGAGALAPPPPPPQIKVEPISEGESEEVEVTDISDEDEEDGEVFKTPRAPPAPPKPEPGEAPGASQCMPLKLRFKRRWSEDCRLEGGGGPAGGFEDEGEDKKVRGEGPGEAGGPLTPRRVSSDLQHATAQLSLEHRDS
The note with it: protein: recombinant; tags: N-terminal GST; dsDNA, one strand shown. In a few lines: as §1

The next assay deals with T7, ETV3L (Homo sapiens, UniProt Q6ZN32 1-361).
T7 sequence: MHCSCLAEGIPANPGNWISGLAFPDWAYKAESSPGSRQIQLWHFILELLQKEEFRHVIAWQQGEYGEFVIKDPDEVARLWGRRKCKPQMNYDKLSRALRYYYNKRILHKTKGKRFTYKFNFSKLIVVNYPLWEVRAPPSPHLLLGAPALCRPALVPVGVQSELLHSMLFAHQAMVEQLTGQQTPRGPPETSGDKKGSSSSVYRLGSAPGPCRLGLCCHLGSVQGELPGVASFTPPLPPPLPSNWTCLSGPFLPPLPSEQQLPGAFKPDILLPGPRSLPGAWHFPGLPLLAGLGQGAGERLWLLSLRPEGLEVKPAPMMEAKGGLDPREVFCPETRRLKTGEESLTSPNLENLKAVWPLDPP
Conditions: protein: recombinant; tags: N-terminal GST; dsDNA, one strand shown. In outline:
as §1

In another assay the target is T8, ETS2 (Homo sapiens, UniProt P15036 1-469).
T8 sequence: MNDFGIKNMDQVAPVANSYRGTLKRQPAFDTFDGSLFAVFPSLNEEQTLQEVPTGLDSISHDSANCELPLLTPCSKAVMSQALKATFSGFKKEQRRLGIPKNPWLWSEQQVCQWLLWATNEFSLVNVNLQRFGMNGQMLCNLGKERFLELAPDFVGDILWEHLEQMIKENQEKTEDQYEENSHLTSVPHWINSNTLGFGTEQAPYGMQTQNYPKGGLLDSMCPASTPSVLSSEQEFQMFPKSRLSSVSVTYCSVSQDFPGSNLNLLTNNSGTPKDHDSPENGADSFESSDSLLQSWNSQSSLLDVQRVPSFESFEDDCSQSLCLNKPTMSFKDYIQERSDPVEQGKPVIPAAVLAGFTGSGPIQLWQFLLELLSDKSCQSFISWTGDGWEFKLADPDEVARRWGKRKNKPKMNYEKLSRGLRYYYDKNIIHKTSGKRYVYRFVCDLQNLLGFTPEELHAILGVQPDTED
The note with it: protein: recombinant; tags: N-terminal GST; dsDNA, one strand shown. In outline: as §1

In a further assay the target is T9, SPDEF (Homo sapiens, UniProt O95238 1-335).
T9 sequence: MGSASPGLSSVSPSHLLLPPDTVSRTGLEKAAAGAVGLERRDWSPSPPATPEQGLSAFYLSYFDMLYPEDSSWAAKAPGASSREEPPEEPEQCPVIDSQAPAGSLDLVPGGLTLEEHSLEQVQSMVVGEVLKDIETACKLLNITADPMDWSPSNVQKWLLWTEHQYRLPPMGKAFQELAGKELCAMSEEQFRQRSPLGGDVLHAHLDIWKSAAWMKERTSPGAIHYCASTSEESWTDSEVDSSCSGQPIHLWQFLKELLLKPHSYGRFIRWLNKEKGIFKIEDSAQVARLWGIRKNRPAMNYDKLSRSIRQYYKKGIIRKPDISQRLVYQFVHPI
Conditions: protein: recombinant; tags: N-terminal GST; dsDNA, one strand shown. In a few lines: as §1

The next assay deals with T10, ETV7 (Homo sapiens, UniProt Q9Y603 1-341).
T10 sequence: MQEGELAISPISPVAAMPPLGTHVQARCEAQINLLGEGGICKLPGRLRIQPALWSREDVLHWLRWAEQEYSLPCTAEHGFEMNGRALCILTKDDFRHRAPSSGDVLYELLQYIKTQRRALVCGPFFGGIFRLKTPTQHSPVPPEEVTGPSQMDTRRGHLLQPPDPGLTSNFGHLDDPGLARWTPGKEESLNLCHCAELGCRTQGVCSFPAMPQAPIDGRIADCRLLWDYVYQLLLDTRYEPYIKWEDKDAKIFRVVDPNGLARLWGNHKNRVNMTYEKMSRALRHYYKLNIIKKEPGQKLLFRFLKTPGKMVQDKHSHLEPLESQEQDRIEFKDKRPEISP
The note with it: protein: recombinant; tags: N-terminal GST; dsDNA, one strand shown. In a few lines:
as §1

Another assay has as its target T11, ELF5 (Homo sapiens, UniProt Q9UKW6-2 1-255).
T11 sequence: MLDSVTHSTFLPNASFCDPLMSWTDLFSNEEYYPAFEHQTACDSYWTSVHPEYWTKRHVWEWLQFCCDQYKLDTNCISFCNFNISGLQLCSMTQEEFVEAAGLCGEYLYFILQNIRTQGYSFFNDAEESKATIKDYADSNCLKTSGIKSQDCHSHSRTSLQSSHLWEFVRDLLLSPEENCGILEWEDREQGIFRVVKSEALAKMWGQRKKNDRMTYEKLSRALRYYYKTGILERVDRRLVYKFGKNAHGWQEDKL
Conditions: protein: recombinant; tags: N-terminal GST; dsDNA, one strand shown. In outline:
as §1

The target of the next assay is T12, ETV3 (Homo sapiens, UniProt P41162-2 1-143).
T12 sequence: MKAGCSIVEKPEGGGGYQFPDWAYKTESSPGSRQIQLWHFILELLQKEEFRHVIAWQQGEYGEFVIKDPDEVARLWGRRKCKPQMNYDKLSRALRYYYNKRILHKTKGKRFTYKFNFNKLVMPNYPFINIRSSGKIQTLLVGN
The note with it: protein: recombinant; tags: N-terminal GST; dsDNA, one strand shown. In a few lines:
as §1

Sequence of HSF1 (Q00613 whole entry): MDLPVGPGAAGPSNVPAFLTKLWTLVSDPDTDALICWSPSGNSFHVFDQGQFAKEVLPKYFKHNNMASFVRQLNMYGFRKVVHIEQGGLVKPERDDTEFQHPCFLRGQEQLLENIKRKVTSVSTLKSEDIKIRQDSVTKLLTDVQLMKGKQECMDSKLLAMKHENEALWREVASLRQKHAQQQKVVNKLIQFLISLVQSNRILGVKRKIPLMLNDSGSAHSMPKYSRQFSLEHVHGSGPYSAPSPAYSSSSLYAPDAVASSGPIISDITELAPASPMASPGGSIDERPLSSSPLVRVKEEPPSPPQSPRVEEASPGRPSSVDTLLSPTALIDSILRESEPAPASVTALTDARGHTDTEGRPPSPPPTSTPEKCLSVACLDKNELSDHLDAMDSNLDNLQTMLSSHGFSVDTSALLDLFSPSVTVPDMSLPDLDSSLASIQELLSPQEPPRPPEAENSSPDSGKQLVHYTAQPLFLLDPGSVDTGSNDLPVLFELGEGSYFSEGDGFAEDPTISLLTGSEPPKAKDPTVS
Sequence of CRX (O43186 whole entry): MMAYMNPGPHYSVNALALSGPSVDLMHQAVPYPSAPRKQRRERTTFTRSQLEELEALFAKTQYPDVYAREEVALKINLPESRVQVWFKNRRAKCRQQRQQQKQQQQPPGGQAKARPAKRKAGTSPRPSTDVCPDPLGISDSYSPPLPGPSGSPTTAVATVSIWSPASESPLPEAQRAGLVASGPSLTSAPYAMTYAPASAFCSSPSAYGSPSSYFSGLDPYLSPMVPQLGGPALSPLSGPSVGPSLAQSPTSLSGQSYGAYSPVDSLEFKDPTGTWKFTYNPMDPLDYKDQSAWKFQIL
Sequence of ETV1 (P50549 whole entry): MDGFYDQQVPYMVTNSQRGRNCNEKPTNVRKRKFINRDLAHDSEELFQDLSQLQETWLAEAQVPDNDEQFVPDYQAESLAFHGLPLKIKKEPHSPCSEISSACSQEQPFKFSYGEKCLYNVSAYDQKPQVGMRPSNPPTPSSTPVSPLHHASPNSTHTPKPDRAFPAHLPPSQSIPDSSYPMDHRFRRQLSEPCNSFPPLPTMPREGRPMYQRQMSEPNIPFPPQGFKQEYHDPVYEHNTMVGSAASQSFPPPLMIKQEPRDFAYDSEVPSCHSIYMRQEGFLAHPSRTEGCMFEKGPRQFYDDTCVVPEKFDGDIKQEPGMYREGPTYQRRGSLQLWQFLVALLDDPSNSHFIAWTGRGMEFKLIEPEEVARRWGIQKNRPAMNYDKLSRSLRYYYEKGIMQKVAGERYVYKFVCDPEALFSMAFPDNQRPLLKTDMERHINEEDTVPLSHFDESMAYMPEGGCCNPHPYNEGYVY
Sequence of ELF4 (Q99607 whole entry): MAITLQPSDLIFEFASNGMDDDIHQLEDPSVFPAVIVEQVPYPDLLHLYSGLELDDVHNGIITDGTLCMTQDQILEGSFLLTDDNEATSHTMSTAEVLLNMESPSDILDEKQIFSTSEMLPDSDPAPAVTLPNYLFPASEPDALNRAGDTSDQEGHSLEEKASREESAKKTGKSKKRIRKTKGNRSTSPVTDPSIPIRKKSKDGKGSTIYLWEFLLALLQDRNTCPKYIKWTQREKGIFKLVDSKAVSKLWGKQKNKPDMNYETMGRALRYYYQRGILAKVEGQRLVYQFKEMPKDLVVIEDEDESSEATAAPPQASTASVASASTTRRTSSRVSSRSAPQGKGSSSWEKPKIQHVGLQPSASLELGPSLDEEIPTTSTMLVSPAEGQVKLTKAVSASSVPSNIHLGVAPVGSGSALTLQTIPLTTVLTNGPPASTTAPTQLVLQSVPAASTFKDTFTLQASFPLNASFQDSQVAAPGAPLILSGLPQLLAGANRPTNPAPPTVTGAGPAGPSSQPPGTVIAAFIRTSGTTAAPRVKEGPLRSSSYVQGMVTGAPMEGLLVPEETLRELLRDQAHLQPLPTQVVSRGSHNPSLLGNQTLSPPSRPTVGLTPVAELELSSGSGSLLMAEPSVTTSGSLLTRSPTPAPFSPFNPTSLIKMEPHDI

Consider GCTGAT, for which the binding signal with FEV is 1.07 fold enrichment (6-mer frequency, TF over GST control); with ETV5, 1.11 fold enrichment (6-mer frequency, TF over GST control); with HSF1, 1.16 fold enrichment (6-mer frequency, TF over GST control); in the assay with SPIC, 1.19 fold enrichment (6-mer frequency, TF over GST control); with ELF4, 1.19 fold enrichment (6-mer frequency, TF over GST control); with ELK4 it was 1.25 fold enrichment (6-mer frequency, TF over GST control). Further, the binding signal is 1.08 fold enrichment (6-mer frequency, TF over GST control) in the assay with ETV2; 1.16 fold enrichment (6-mer frequency, TF over GST control) with ELF3; 1.39 fold enrichment (6-mer frequency, TF over GST control) in the assay with CRX; 1.2 fold enrichment (6-mer frequency, TF over GST control) in the assay with ETV1; 1.07 fold enrichment (6-mer frequency, TF over GST control) with ERF; 1.18 fold enrichment (6-mer frequency, TF over GST control) with ETV3L. Moreover, the binding signal with ETS2 was 1.12 fold enrichment (6-mer frequency, TF over GST control); with SPDEF it was 1.07 fold enrichment (6-mer frequency, TF over GST control); in the assay with ETV7 it was 1.27 fold enrichment (6-mer frequency, TF over GST control); with ELF5, 1.03 fold enrichment (6-mer frequency, TF over GST control); with ETV3 it was 1.2 fold enrichment (6-mer frequency, TF over GST control).
